Test results from PubChem BioAssay AID1159580 (chemical genetic matrix, 2015).
Screen size: about 5,500 compounds; about 2,000 (36%) were called active. Roughly 18% stayed inconclusive and do not appear here. Rule as the data show it: active = normalized growth mostly below about 0.91 (no sharp cut-off); inconclusive = no clear call, values can overlap the other calls; inactive = mostly above about 0.92. The list shows a part of the results.

Test: chemical genetic growth profiling, strain panel (AID 1159580);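 also: tested at 20 µM; growth read once vehicle control cultures reached saturation at 30 °C; 1 = growth at the plate median or of vehicle wells; lower values mean less growth of the strain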
Conditions: S. cerevisiae deletion strains, growth OD

Measured: normalized growth

CCOP(=S)(OCC)SCn1c(=O)oc2cc(Cl)ccc21
inactive: locus YAL013W, strain DEP1, active compounds read low 1 | locus YAL021C, strain ccr4, active compounds read low 0.957 | locus YAL026C, strain drs2, active compounds read low 0.972 | locus YAL030W, strain snc1, active compounds read low 0.947 | locus YBL061C, strain skt5, active compounds read low 0.949 | locus YBR021W, strain FUR4, active compounds read low 0.998 | locus YBR023C, strain chs3, active compounds read low 0.946 | locus YBR171W, strain sec66, active compounds read low 0.922 | locus YBR229C, strain ROT2, active compounds read low 0.997 | locus YBR231C, strain swc5, active compounds read low 0.956 | locus YBR279W, strain paf1, active compounds read low 0.977 | locus YCL011C, strain gbp2, active compounds read low 0.961 | locus YCL016C, strain dcc1, active compounds read low 0.955 | locus YCL029C, strain bik1, active compounds read low 0.985 | locus YCL061C, strain MRC1, active compounds read low 0.956 | locus YCL069W, strain vba3, active compounds read low 0.968 | locus YCR088W, strain abp1, active compounds read low 0.961 | locus YDL005C, strain med2, active compounds read low 0.968 | locus YDL035C, strain GPR1, active compounds read low 0.987 | locus YDL040C, strain nat1, active compounds read low 0.961 | locus YDL074C, strain BRE1, active compounds read low 0.928 | locus YDL101C, strain DUN1, active compounds read low 1.01 | locus YDL134C, strain PPH21, active compounds read low 0.991 | locus YDL185W, strain tfp1, active compounds read low 1 | locus YDL192W, strain arf1, active compounds read low 0.989 | locus YDR001C, strain nth1, active compounds read low 0.96 | locus YDR069C, strain doa4, active compounds read low 0.956 | locus YDR101C, strain arx1, active compounds read low 0.992 | locus YDR150W, strain NUM1, active compounds read low 0.995 | locus YDR159W, strain sac3, active compounds read low 0.97 | locus YDR162C, strain NBP2, active compounds read low 0.987 | locus YDR195W, strain ref2 1.04 | locus YDR297W, strain sur2, active compounds read low 0.943 | locus YDR318W, strain mcm21, active compounds read low 0.993 | locus YDR334W, strain swr1, active compounds read low 0.965 | locus YDR335W, strain msn5, active compounds read low 0.974 | locus YDR388W, active compounds read low 0.994 | locus YDR392W, strain spt3, active compounds read low 0.872 | locus YDR502C, strain sam2, active compounds read low 0.986 | locus YEL003W, strain gim4, active compounds read low 0.961 | locus YEL037C, strain rad23, active compounds read low 0.975 | locus YEL061C, strain CIN8 (second series), active compounds read low 0.96 | locus YEL061C, strain CIN8, active compounds read low 0.99 | locus YER015W, strain faa2, active compounds read low 0.967 | locus YER016W, strain bim1, active compounds read low 0.958 | locus YER110C, active compounds read low 0.993 | locus YER111C, strain swi4, active compounds read low 0.965 | locus YER155C, strain BEM2 (second series), active compounds read low 0.952 | locus YER155C, strain BEM2, active compounds read low 0.993 | locus YER167W, strain BCK2, active compounds read low 1 | locus YFR010W, strain ubp6, active compounds read low 0.979 | locus YGL078C, strain dbp3, active compounds read low 0.984 | locus YGL086W, strain mad1, active compounds read low 0.986 | locus YGL167C, strain pmr1, active compounds read low 0.921 | locus YGL173C, strain kem1, active compounds read low 0.943 | locus YGL227W, strain vid30, active compounds read low 0.963 | locus YGL240W, strain doc1, active compounds read low 0.935 | locus YGL248W, strain PDE1, active compounds read low 0.985 | locus YGL253W, strain hxk2, active compounds read low 0.961 | locus YGR078C, strain PAC10, active compounds read low 0.994 | locus YGR135W, strain pre9, active compounds read low 0.977 | locus YGR229C, strain SMI1, active compounds read low 1.01 | locus YGR252W, strain gcn5, active compounds read low 0.987 | locus YHR013C, strain ard1, active compounds read low 1.01 | locus YHR027C, strain rpn1, active compounds read low 0.959 | locus YHR030C, strain SLT2, active compounds read low 0.984 | locus YHR079C, strain IRE1 (second series), active compounds read low 0.996 | locus YHR094C, strain hxt1, active compounds read low 0.994 | locus YHR129C, strain ARP1, active compounds read low 0.986 | locus YHR142W, strain chs7, active compounds read low 0.954 | locus YHR200W, strain rpn10, active compounds read low 0.99 | locus YIL066C, strain RNR3, active compounds read low 1.01 | locus YIL073C, strain SPO22, active compounds read low 1.06 | locus YIL125W, strain kgd1, active compounds read low 0.984 | locus YIR030C, strain dcg1, active compounds read low 0.989 | locus YJL092W, strain hpr5, active compounds read low 0.965 | locus YJL095W, strain BCK1 (second series), active compounds read low 0.941 | locus YJL095W, strain BCK1, active compounds read low 0.975 | locus YJL115W, strain asf1, active compounds read low 0.969 | locus YJL129C, strain trk1, active compounds read low 0.907 | locus YJL134W, strain LCB3, active compounds read low 0.994 | locus YJL154C, strain vps35, active compounds read low 0.972 | locus YJL164C, strain tpk1, active compounds read low 0.943 | locus YJL166W, strain qcr8, active compounds read low 0.942 | locus YJL168C, strain set2, active compounds read low 0.991 | locus YJL187C, strain SWE1 (second series), active compounds read low 1 | locus YJL187C, strain SWE1, active compounds read low 0.95
active: locus YBR009C, strain hhf1, active compounds read low 1.35 [resistant] | locus YDR137W, strain rgp1, active compounds read low 0.81
